Measured values reported in PubChem BioAssay (NCATS).
Records with an inconclusive call do not appear. Entries that show only a call come without a potency. The source made the active and inactive calls. Calls follow the shape of the dose curve; as a rule, active = well fitted curve in the direction sought with a large enough effect; inconclusive = small, poorly fitted or top-dose-only effect, or another doubt; inactive = no such curve, though single readings can be large; an effect the other way counts as inactive or inconclusive.

Key:
[1] = qHTS to identify inhibitors of the type 1 interferon - major histocompatibility complex class I in skeletal muscle: primary screen against the NCATS Pharmaceutical Collection (AID 1347407);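 also: luminescence of HiBiT knocked into endogenous HLA-B as interferon-induced MHC class I level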
In short: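 Immortalized human myoblasts (C25cl48) with HiBiT knocked into endogenous HLA-B*08:01 were stimulated with 4.0 ng/ml IFN-beta and treated with compounds ([…] top 46 uM) for 24 hrs at 37 C. HiBiT lytic luminescence read.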

[2] = target: Protein phosphatase 1D (Homo sapiens) (UniProt O15297); assay: RapidFire Mass Spectrometry qHTS Assay for Modulators of WT P53-Induced Phosphatase 1 (WIP1) (AID 1347424); also: series mostly up to about 63 µM
In short: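 RapidFire MS readout of dephosphorylated VEPPL-S-QETFS product, with 1 uM isotope-labelled peptide standard. Reaction: 10 nM WIP1, 2 uM phosphopeptide substrate, 5 min, room temperature, after 1 h compound preincubation; stopped with 0.5% formic acid.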

[3] = target: Protein phosphatase 1D (Homo sapiens) (UniProt O15297); assay: Rhodamine-PBP qHTS Assay for Modulators of WT P53-Induced Phosphatase 1 (WIP1) (AID 1347425)
In short: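 WIP1 (5 nM final) was preincubated with compound for 1 hour at room temperature. It then dephosphorylated 10 uM VEPPL-pS-QETFS peptide in Tris-HCl pH 7.5 with 30 mM MgCl2. Released Pi was detected by 10 uM Rh-PBP fluorescence (ex 525/em 598 nm) read at 1-min intervals for 11 min, as delta f1 - f0.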

[4] = qHTS for inhibitors of adenylyl cyclases using a fission yeast platform: a pilot screen against the NCATS LOPAC library (AID 1347410)
In short: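 S. pombe CHP2027 (AC9-GNAS-PDE4D2) carrying PKA-repressed fbp1-GFP, incubated 18 h at 30C in EMM with LOPAC compounds at up to 57 uM. GFP gain-of-signal read by laser scanning cytometry; DMSO negative control.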

[5] = Validation qHTS assay for inhibitors of Activation Induced Cytidine Deaminase (AID): UDG Counterscreen signal (AID 1347427)
In short: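 Fluorescence at 560 nm excitation, 665 nm emission reports UDG signal after 250 mM NaOH (2x) addition and 30 min. Enzymes (AID 1 uM, UDG 2 U/mL, at 4/3x) preincubated 10 min with compound, then 4 h with 4x 250 nM DJC20/DJC23 substrate at room temperature.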

Sequence of Protein phosphatase 1D (Homo sapiens) (O15297 whole entry, looked up): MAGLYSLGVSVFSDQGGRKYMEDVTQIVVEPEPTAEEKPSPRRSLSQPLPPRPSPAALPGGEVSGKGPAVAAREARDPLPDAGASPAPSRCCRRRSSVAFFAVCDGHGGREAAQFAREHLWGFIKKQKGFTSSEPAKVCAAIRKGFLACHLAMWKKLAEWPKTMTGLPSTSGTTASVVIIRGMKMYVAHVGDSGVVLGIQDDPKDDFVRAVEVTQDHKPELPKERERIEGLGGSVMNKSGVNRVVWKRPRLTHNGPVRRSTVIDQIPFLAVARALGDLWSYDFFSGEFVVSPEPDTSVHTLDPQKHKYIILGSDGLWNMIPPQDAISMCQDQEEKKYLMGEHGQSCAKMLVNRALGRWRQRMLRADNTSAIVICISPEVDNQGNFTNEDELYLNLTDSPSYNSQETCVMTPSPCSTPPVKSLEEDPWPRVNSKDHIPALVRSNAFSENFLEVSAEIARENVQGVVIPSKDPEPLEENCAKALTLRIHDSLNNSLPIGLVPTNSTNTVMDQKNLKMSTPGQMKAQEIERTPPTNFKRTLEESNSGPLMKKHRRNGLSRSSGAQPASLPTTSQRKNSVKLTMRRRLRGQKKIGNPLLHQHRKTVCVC

With CC(Oc1c(Cl)cccc1Cl)C1=NCCN1 (centres undefined) as the molecule, how does the Potency [1] read?
The Potency was “inactive”.

And the Potency [2]?
The Potency was “inactive”.

What about the outcome [3] of the same molecule?
Its outcome is “inactive”.

Which results are given for COC(=O)c1cc(Cl)ccc1NS(=O)(=O)C(F)(F)F?
Potency [2]: inactive; outcome [3]: inactive

For C/C(=C(/OCCOc1ccc(Cl)cc1)c1ccc(Cl)cc1Cl)n1ccnc1, which Potency [2] is on record?
The Potency was “inactive”.

And the outcome [3]?
The outcome was “inactive”.

What does the source list for CCCC(=O)OCOC(=O)C1=C(C)NC(C)=C(C(=O)OC)C1c1cccc(Cl)c1Cl (centres undefined)?
Potency [2]: inactive; outcome [3]: inactive

Which results are given for Cc1c(N)cccc1C(F)(F)F?
Potency [1]: inactive; Potency [2]: inactive; outcome [3]: inactive

With COc1cccc2c1[C@@H]1CN(CCCCn3c(=O)[nH]c4c(sc5ncc(-c6ccccc6)nc54)c3=O)C[C@@H]1CO2 as the molecule, how does the outcome [4] read?
The outcome was “inactive”.

What about the outcome [5] of the same molecule?
Its outcome is “inactive”.

With CC(C)Cc1ccc(C(C)C(=O)OCc2ccccn2)cc1 (centres undefined) as the molecule, how does the Potency [1] read?
The Potency was “inactive”.

And the Potency [2]?
Its Potency is “inactive”.

What about the outcome [3] of the same molecule?
The outcome was “inactive”.

For Cc1cc2nc3ccc(=[N+](C)C)cc-3sc2cc1N, which Potency [2] is on record?
The Potency was “inactive”.

Which Potency [2] does the source give for N#C/C(=C1/SC[C@@H](c2ccc(Cl)cc2Cl)S1)n1ccnc1 here?
The Potency was “inactive”.
